ALOX12 inh: blocks human arachidonate 12S-lipoxygenase; P18054; purified 12hLO, xylenol orange hydroperoxide absorbance; Potency, µM (doses to about 108 µM), for inactives: top-dose activity change, negative = inhibition, actives largely listed as inhibitors; 1.1% of 580,000 active; AID 1671190; further: potency means the concentration at half of the fitted maximal effect
Target sequence (P18054 whole entry, looked up): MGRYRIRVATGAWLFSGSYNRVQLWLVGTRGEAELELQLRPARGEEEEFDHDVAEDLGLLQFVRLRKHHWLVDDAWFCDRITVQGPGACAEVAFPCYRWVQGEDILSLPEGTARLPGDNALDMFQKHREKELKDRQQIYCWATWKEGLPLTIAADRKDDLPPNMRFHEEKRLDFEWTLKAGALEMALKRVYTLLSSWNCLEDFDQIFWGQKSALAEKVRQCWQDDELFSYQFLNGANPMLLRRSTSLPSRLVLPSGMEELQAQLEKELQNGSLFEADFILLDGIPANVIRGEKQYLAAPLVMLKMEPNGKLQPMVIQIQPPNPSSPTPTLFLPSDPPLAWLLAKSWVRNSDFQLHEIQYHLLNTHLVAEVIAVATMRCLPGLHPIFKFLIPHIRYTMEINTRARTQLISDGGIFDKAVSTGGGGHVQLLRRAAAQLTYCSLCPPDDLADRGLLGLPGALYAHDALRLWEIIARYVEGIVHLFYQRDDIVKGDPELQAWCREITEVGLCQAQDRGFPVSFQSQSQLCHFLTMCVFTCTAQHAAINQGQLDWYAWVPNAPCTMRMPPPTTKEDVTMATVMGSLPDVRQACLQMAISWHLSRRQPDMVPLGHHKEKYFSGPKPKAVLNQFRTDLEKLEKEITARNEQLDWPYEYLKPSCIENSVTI
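Purified human 12hLO (150 nM final) in 25 mM Hepes, 0.01% Triton X-100, pH 7.0 was preincubated 15 min at room temperature with compound. Then 40 uM arachidonic acid was added, 30 min. Hydroperoxide was read by Fe-XO absorbance ratio 573/405 nm.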
HT1080NT lethal: kills 2HG-producing HT-1080-NT fibrosarcoma cells; Potency, µM (titrated, usually from 46.1 µM), for the others: at the top dose activity, negative = less viability, actives largely listed as cytotoxic; 1.6% of 360,000 active; HT-1080-NT fibrosarcoma viability, CellTiter-Glo ATP luminescence, 48 h;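 further: NT is the 2HG producing partner of a matched IDH1 knockdown line; potency means the concentration at half of the fitted maximal effect; 0% = DMSO-treated cells and -100% = media-only wells without cells; nearly all actives have a fitted effect of over 55% in size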
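Compounds were tested in concentration-response format on HT-1080-NT cells for 48 hours at 37 degrees C. Cell viability came from CellTiter-Glo luminescence; curves were classified by r2, response magnitude and activity.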
TDP1 cell CPT: DT40-hTDP1 cell growth loss with CPT | chicken DT40 Tdp1-/-;hTDP1 cells + 20 nM CPT, ATP luminescence, 48 h | Potency, µM (titrated, usually from 46.2 µM), for inactives: at the top dose activity change, negative = growth inhibition, usual class: inhibitors | 12% of 420,000 active; further: potency means the concentration at half of the fitted maximal effect; nearly all actives have a fitted effect of over 55% in size
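Chicken DT40 Tdp1-/- cells complemented with human TDP1, 400 cells/well, exposed to compounds plus 20 nM camptothecin for at least 48 h at 37 C; viability read as ATP content by CellTiter-Glo luminescence.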
DT40 TDP1 no CPT: qHTS for Inhibitors of human tyrosyl-DNA phosphodiesterase 1 (TDP1): qHTS in cells in absence of CPT. 15% of 420,000 active. Potency, µM (titrated, usually from 46.2 µM), inactives show top-dose activity change, negative = growth inhibition, most hits filed as inhibitors. AID 686978, 2013. DT40 Tdp1-/- hTDP1 cells, no CPT, ATP luminescence, 48 h; further: potency means the concentration at half of the fitted maximal effect; nearly all actives have a fitted effect of over 55% in size
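DT40 Tdp1-/-;hTDP1 cells, no CPT (DMSO vehicle only), 400 cells/well; compounds pin-transferred; ≥48 hr, 37 °C; CellTiter-Glo 30 min RT dark, luminescence read.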
HT1080 IDH1KD tx: toxicity to HT-1080 IDH1 knockdown cells (counter line). HT-1080 IDH1 knockdown viability, ATP luminescence, 48 h. Potency, µM (top dose mostly 46.1 µM), for the others: top-dose activity, negative = toxicity, most hits filed as cytotoxic. 2% of 360,000 active. AID 686971;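 further: potency means the concentration at half of the fitted maximal effect; 0% = DMSO wells and -100% = cell-free medium wells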
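Luminescent ATP read-out (CellTiter-Glo, 10 min at room temperature) after 48 h compound exposure at 37 °C gave viability of IDH1-knockdown HT-1080 cells. Activity was normalised to DMSO and cell-free wells, then fitted as concentration-response curves.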
IL-1B inflam inh: inflammasome signaling inhibition, IL-1 beta readout; THP-1 LPS/ATP IL-1B secretion, AlphaLISA, 16 h; active compounds read low; activity change, % at 57.5 µM; 4.7% of 360,000 active; AID 743279; in the data active means activity change below about -50%; inconclusive means mostly about -30% to -49%
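THP-1 cells pretreated 1 hr with compounds (up to 57.5 uM final), then stimulated with LPS (250 ng/mL final) plus ATP (1.25 mM final); secreted IL-1B measured by AlphaLISA after 16 hr, decreased signal indicating inhibition.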
Numbers without * were called inactive; [ ] = dose if it differs, or a comment. This excerpt belongs to a sample that is enriched for hits. Unless noted, the call rests on the fitted dose curve; in most records, active means well fitted curve in the direction sought with a large enough effect; inconclusive means small, poorly fitted or top-dose-only effect, or another doubt; inactive means no such curve, though single readings can be large; an effect the other way counts as inactive or inconclusive. Unless noted, on the % scale 0 is the no-effect control and ±100 the full control effect.

For COC(=O)C1=C(C(=O)OC)[C@]2([C@@H]3C/C=C\CN[C@@H](Cc4ccccc4)C(=O)N3Cc3ccccc3)C=C[C@H]1O2 the results were TDP1 cell CPT 25µM* and DT40 TDP1 no CPT inconclusive.
Cc1ccc(-c2nc(C(=O)NCCCN(C)C)cc3c2[nH]c2ccccc23)cc1 was read as ALOX12 inh inconclusive, HT1080NT lethal inconclusive, TDP1 cell CPT inconclusive, DT40 TDP1 no CPT 23µM*, HT1080 IDH1KD tx inconclusive and IL-1B inflam inh -17.
For O=c1cc(CN2CCCCCCC2)c2ccccc2o1 the results were ALOX12 inh inconclusive, HT1080NT lethal 26%, TDP1 cell CPT inconclusive, DT40 TDP1 no CPT inconclusive, HT1080 IDH1KD tx 11% and IL-1B inflam inh 57.
Screening C[C@@H]1CN([C@@H](C)CO)C(=O)c2cc(Br)cnc2O[C@@H]1CN(C)Cc1ccc(Oc2ccccc2)cc1 returned ALOX12 inh -11%, HT1080NT lethal -14%, TDP1 cell CPT -1%, DT40 TDP1 no CPT 16µM*, HT1080 IDH1KD tx -18% and IL-1B inflam inh -52*.
`CCCCNc1nc2c(c(=O)n(Cc3ccc(Cl)c(Cl)c3)c(=O)n2C)n1C` gave ALOX12 inh -15%, TDP1 cell CPT inconclusive and DT40 TDP1 no CPT 29µM*.
`O=C(Nc1cccc(CN2CCOC2=O)c1)N1CCOCC1` gave ALOX12 inh 0%.
Screening CN(CC(=O)Nc1ccc(N2CCOCC2)cc1)C(=O)CCc1cc(C(C)(C)C)c(O)c(C(C)(C)C)c1 returned ALOX12 inh -11%, HT1080NT lethal -17%, TDP1 cell CPT inconclusive, DT40 TDP1 no CPT 16µM*, HT1080 IDH1KD tx -19% and IL-1B inflam inh -1.
`CCCCC(=O)Nc1ccc(N2CCN(C(=O)CC)CC2)cc1` gave ALOX12 inh inconclusive, HT1080NT lethal 10%, TDP1 cell CPT -5%, DT40 TDP1 no CPT -6%, HT1080 IDH1KD tx 5% and IL-1B inflam inh 28.
Screening COc1c(Cl)cc(Cl)cc1CNC12CC3CC(CC(C3)C1)C2 returned ALOX12 inh -29%.
NC(=O)c1ccccc1NC(=O)Nc1cccc2ccccc12 was read as ALOX12 inh 2%, HT1080NT lethal -14%, TDP1 cell CPT 1.6µM*, DT40 TDP1 no CPT 4.6µM*, HT1080 IDH1KD tx -5% and IL-1B inflam inh -11.
Screening Fc1ccccc1/C=N/NC(=S)Nc1ccc(Cl)cc1Cl returned ALOX12 inh 1%, HT1080NT lethal 5.2µM*, TDP1 cell CPT 2.3µM*, DT40 TDP1 no CPT 1.8µM*, HT1080 IDH1KD tx 3.3µM* and IL-1B inflam inh 43.
Screening O=C(/C=C/c1ccco1)NC(=S)Nc1ccccc1N1CCOCC1 returned ALOX12 inh inconclusive, HT1080NT lethal 4%, TDP1 cell CPT -24%, DT40 TDP1 no CPT inconclusive, HT1080 IDH1KD tx 4% and IL-1B inflam inh 5.
For CCOC(=O)c1c(NC(=O)c2ccc(S(=O)(=O)N3CCC(C)CC3)cc2)sc2c1CCN(C(C)C)C2 the results were ALOX12 inh -10%, TDP1 cell CPT 23µM* and DT40 TDP1 no CPT 15µM*.
`CCNC(=O)/C(C#N)=C/c1c(N(Cc2ccccc2)Cc2ccccc2)nc2ccccn2c1=O` gave ALOX12 inh -6%, HT1080NT lethal 23µM*, TDP1 cell CPT inconclusive, DT40 TDP1 no CPT inconclusive, HT1080 IDH1KD tx inconclusive and IL-1B inflam inh -55*.
Screening COc1ncc2nc(C)c(=O)n(CCC#N)c2n1 returned ALOX12 inh 0%, TDP1 cell CPT 14% and DT40 TDP1 no CPT -12%.
`CCCn1c(=O)[nH]c(=O)c2c1nc(-c1ccc(F)cc1)n2CCOC` gave ALOX12 inh 16%.
Screening CC(=O)c1cccc(NS(=O)(=O)c2ccc(N/C=C\C(=O)c3ccc(C)cc3)cc2)c1 returned ALOX12 inh 0%, HT1080NT lethal inconclusive, TDP1 cell CPT inconclusive, DT40 TDP1 no CPT 3.7µM*, HT1080 IDH1KD tx inconclusive and IL-1B inflam inh 13.
`Cc1cc2cc(NC(=O)c3cccc(C(N)=O)c3)ccc2[nH]1` gave ALOX12 inh -10%.
Screening O=C(Nc1ccc(Br)cc1)c1cccc(S(=O)(=O)Nc2cnc3ccccc3c2)c1 returned ALOX12 inh inconclusive, HT1080NT lethal inconclusive, TDP1 cell CPT -29%, DT40 TDP1 no CPT inconclusive, HT1080 IDH1KD tx inconclusive and IL-1B inflam inh inconclusive.
CS(=O)(=O)Nc1cccc(-c2ccc3ncnc(NC4CC4)c3c2)c1 was read as ALOX12 inh inconclusive, TDP1 cell CPT 8.2µM* and DT40 TDP1 no CPT 6.5µM*.
For O=[N+]([O-])c1ccc(/C=N/NC(=S)Nc2ccccc2C(F)(F)F)o1 the results were ALOX12 inh inconclusive, HT1080NT lethal 12%, TDP1 cell CPT 8.2µM*, DT40 TDP1 no CPT 13µM*, HT1080 IDH1KD tx 1% and IL-1B inflam inh 0.
`C[C@]12CCC3c4ccc(OC(=O)c5ccccc5)cc4CCC3C1CCC2=O` (stereo partly specified) gave TDP1 cell CPT 19% and DT40 TDP1 no CPT 0%.
For COc1ccc(C(=O)CCN(C)C)c2ccccc12 the results were TDP1 cell CPT 1.3µM* and DT40 TDP1 no CPT 2.8µM*.
Cc1ccccc1NC(=O)c1cnn2cccnc12 was read as ALOX12 inh 21%.
`Cc1ccc(C)c(CSc2nc3ccncc3n2Cc2nc(-c3ccccc3Cl)oc2C)c1` gave ALOX12 inh -18%, TDP1 cell CPT 21µM* and DT40 TDP1 no CPT inconclusive.
Screening CCCCC[C@@H](C)N1C[C@@H](COCc2ccccc2)Oc2cc(N3CCC[C@H]3C(N)=O)ccc2S1(=O)=O returned ALOX12 inh -21%, HT1080NT lethal inconclusive, TDP1 cell CPT inconclusive, DT40 TDP1 no CPT 16µM*, HT1080 IDH1KD tx inconclusive and IL-1B inflam inh -30.

Screening data: PubChem, National Center for Advancing Translational Sciences (NCATS)
